FAS TE block = FAS thioesterase (human) inhibition; AID 602261; P49327; inhibition, % at 15 µM; hit rate 0.67% among 360,000; recombinant FAS-TE, OMFH fluorogenic substrate, fluorescence endpoint;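 active means compounds whose normalised, plate-corrected inhibition of enzyme fluorescence in the single-dose primary screen is 50% or more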;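 further: 0% = DMSO with enzyme and 100% = substrate without enzyme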
KLK7 zymogen act = activates the human kallikrein-7 zymogen | P49862 | purified proKLK7, EDANS-DABCYL substrate fluorescence; 100% is mature enzyme control, 0% vehicle | activation, % at 7 µM | hit rate 0.9% among 370,000 | AID 652039;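 active means activation above the mean of all tested compounds plus 3 SD, computed per campaign excluding outliers beyond control limits, cut at about 13% in these data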
Target sequence (P49862 whole entry, looked up): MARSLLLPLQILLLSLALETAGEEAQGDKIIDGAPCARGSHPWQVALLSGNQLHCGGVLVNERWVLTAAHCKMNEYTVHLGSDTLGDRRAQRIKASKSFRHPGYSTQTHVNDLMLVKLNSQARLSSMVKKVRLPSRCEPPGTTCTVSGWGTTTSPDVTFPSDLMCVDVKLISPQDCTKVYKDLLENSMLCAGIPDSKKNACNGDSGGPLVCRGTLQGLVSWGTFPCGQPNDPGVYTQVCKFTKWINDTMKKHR
PfGluPho inh = PfG6PD (Plasmodium falciparum) enzyme inhibition | PfGluPho enzyme, NADPH resazurin-diaphorase fluorescence | hit rate 0.78% among 350,000 | AID 504690 | inhibition, % at 20 µM;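 active means inhibition reaching at least a set limit at 20 µM in the primary screen, cut at about 59% in these data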;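 further: 0% = DMSO wells with substrate and 100% = DMSO wells lacking glucose-6-phosphate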
Neddyl block = cullin neddylation inhibition. P61081+Q13564. TR-FRET cullin neddylation, biochemical. calls only at 25 µM. hit rate 0.58% among 360,000; in the data active means inhibition above about 36%
PfGluPho conf = PfG6PD inhibition, single-dose confirmed; inhibition, % at 20 µM; AID 504753; shares compounds with PfGluPho inh; hit rate 34% among 2,400; recombinant PfGluPho, NADPH-diaphorase-resazurin fluorescence;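 active means inhibition of at least 50% at 20 µM in any single replicate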;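 further: 0% = DMSO with substrate and 100% = DMSO lacking glucose-6-phosphate substrate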
Diaphorase 10uM = counter-screen for P. falciparum G6PD inhibitors: diaphorase inhibitors, oxidizers; shares compounds with PfGluPho inh; diaphorase-coupled resazurin reduction, fluorescence, NADPH 10 uM; inhibition, % at 20 µM; hit rate 39% among 820;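 active means average inhibition reaching 50% or more with the compound at 20 µM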;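 further: resorufin red fluorescence formed as diaphorase reduces resazurin using NADPH; 0% = DMSO with enzyme and 100% = DMSO without enzyme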
Diaph ctr 30uM = counter-screen for P. falciparum G6PD inhibitors: diaphorase inhibitors, oxidizers. Diaphorase/resazurin coupled assay, resorufin fluorescence, 30 uM NADPH. AID 504863. hit rate 29% among 820. shares compounds with PfGluPho inh. inhibition, % at 20 µM;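 active means inhibition averaging 50% or more, tested at 20 µM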;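 further: 0% = DMSO with enzyme and 100% = DMSO wells lacking diaphorase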
* hit, by the source's call; i = inactive; / = no result given; + = active, no number. In the library only some 2.7% were active in any assay of this set; here they are far more common.

SMILES	FAS TE block	KLK7 zymogen act	PfGluPho inh	Neddyl block	PfGluPho conf	Diaphorase 10uM	Diaph ctr 30uM
CC(=O)Nc1ccc(S(=O)(=O)NNc2ccc([N+](=O)[O-])cc2)cc1	3	0	75*	i	33	/	/
Nc1ccc(N(CCO)CCO)cc1	-12	0	63*	i	55*	25	14
COc1ccc(-n2c(SCC(=O)NNC(=S)Nc3ccccc3)nc3ccccc3c2=O)cc1	/	0	/	/	/	/	/
CC(=O)c1cc(-c2cc(C(=O)O)cc([N+](=O)[O-])c2)c(=O)n2c1CCC2	/	0	/	/	/	/	/
O=C(Nc1cc(S(=O)(=O)N2CCOCC2)ccc1N1CCCCC1)c1cc(-c2ccccn2)nc2ccccc12	34	0	71*	i	45	/	/
Cc1ccc(/C=C/C(=O)c2ccc(O)cc2)cc1	-2	0	-5	i	/	/	/
Cc1ccc(C2CC(=O)Nc3c2ccc2ccccc32)cc1[N+](=O)[O-] (stereo not given)	28	0	26	i	/	/	/
CC(=O)OCC1(C)CN(c2ccccc2)NC1=O (stereo not given)	-11	0	97*	i	90*	-1	-11
Cc1cc(C)c2[nH]c(C(=O)Nc3ccc4c(c3)OCO4)cc2c1	23	0	61*	i	3	/	/
Cc1cc(C(=O)O)ccc1-n1c(C)cc(C=C2C(=O)c3ccccc3C2=O)c1C	-3	1	80*	i	47*	60*	41
CCCC[C@H]1C2CC(OC(=O)Nc3ccc4c(c3)OCO4)C(C2)[C@H]2CCCCN21 (stereo not given in full)	/	0	/	/	/	/	/
C=CCN1[C@H](CO)[C@H](c2ccccc2)[C@@H]1C#N	/	0	/	/	/	/	/
CC(=O)N(C(C)=O)c1c(C#N)c(C)n(-c2ccccc2)c1C(=O)c1ccccc1	-2	1	9	i	/	/	/
CCOC(=O)c1ccc(NC(=O)c2cccc(S(=O)(=O)N3CCOCC3)c2)cc1	7	0	18	i	/	/	/
Cc1ccc(NC(=O)OC2CCC23CCCCC3)cc1 (stereo not given)	/	0	/	/	/	/	/
C=CCN1[C@H](Cc2ccccc2)COc2cccc(N3CCCC3)c2S1(=O)=O	/	0	/	/	/	/	/
Fc1ccc(C[n+]2csc3ccccc32)cc1	-6	0	64*	i	31	/	/
CCOC(=O)[C@@]12CCCC=C1N(CCc1ccc(Cl)cc1)C(=O)[C@H]2CC(=O)NCc1cccc(C(F)(F)F)c1	/	1	/	/	/	/	/
Cn1nc(-c2ccccn2)nc2c(=O)n(C)c(=O)nc1-2	-1	-4	113*	i	89*	98*	103*
COc1ccc(OC)c(/C=N\NC(=O)CSc2nnc(CCCc3ccc(OC)c(C)c3)o2)c1	14	-4	96*	+	22	/	/
O=C(Nc1cccc(Cl)c1)Nc1sccc1-c1nc2ccccc2s1	36	-239	97*	/	-4	/	/
COc1ccccc1N1CCN(/N=C/c2ccc(O)c(O)c2)CC1	/	0	59*	/	46	/	/
COc1ccc(-n2c(SCC(=O)Nc3ccc(Oc4ccccc4)cc3)nnc2-c2cccnc2)cc1	/	1	/	/	/	/	/
COCCN1C=C2C(=O)C(C)(OC(=O)CCc3ccccc3)C(=O)C=C2C=C1c1ccc(C#N)cc1 (stereo not given)	-1	0	62*	i	22	/	/
Cc1onc(-c2ccccc2)c1C(=O)N(Cc1ccco1)Cc1cccs1	14	0	83*	i	39	/	/
SMILES	FAS TE block	KLK7 zymogen act	PfGluPho inh	Neddyl block	PfGluPho conf	Diaphorase 10uM	Diaph ctr 30uM
COC(=O)C1CN(C2CCCC2)CCS(=O)(=O)N1Cc1ccccc1 (stereo not given)	/	0	/	/	/	/	/
CCCCCn1c(-c2ccco2)nc2nc3ccccc3nc21	10	-10	64*	/	34	/	/
Cc1[nH]c2ccccc2c1CC(=O)Nc1ccc(Nc2ccccc2)cc1	/	0	/	/	/	/	/
O=C(Nc1cccc(C(F)(F)F)c1)C1CC(=O)N(Cc2ccco2)C1 (stereo not given)	-5	1	-8	i	/	/	/
CCc1nc(N2CCCCC2)c2oc3ccccc3c2n1	12	-1	-22	i	/	/	/
COc1cccc(Nc2n[nH]c(=S)s2)c1	-11	0	62*	i	5	/	/

Compound activity deposited in PubChem by several laboratories.
